Drawing on PubChem BioAssay (NCI), this text covers growth for 40 compounds.

This is part of a sample that, as a whole, favours compounds with a hit. Of some 83,000 tested, about 20% had one in any assay.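 How to read the values: 0–100, growth inhibition (40 = 60% inhibited); 0, no net growth; -100 to 0, cell death (-40 = 40% of starting cells died; -100 = all dead).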 Unmarked numbers belong to inactive results. Calls of active or inactive are those of the source.

The subject of this experiment is HOP-92 NSCLC. Briefly: NCI-60 one-dose screen, 48 h (100 = growth as untreated, 0 = no growth, -100 = all killed). Particulars: 10 µM unless noted. As to the method:
Growth inhibition of the HOP-92 human Non-Small Cell Lung tumor cell line is measured as a screen for anti-cancer activity. Cells are grown in 96 well plates and exposed to the test compound for 48 hours. Compounds are tested at a single concentration, which is 10^-5 M for most compounds. The reported endpoint is percent growth (GI% or GIPRCNT), where numbers from 0 - 100% represent growth inhibition, and numbers from -100% - 0 represent cell death. For example, a value of 40 represents 60% growth inhibition. A value of 0 means no net growth occurred over the course of the experiment. A value of -40 indicates 40% of cells at the beginning of the experiment died by the end of the experiment. A value of -100 means all cells are dead at the end of the experiment.
NCI-60 Human Tumor Cell Lines Screen was performed using the standard one-dose NCI protocol, which is described in more detail at https://dtp.cancer.gov/discovery_development/nci-60/default.htm.
Compounds with GIPRCNT values below 10 were considered active. Activity score was based on GIPRCNT using the following formula: […]
Score is 0 for GIPRCNT values of 100 or above, 50 for GIPRCNT values of 0, and 100 for GIPRCNT values of -100.
For the compound `O=c1onc(-c2ccccc2)c2ccccc12`, the growth is 95.4%. Consider `O=C1c2ccccc2-c2nnc(-c3ccc(Br)cc3)cc21`, for which the growth was 78.6%. Take `C[C@@H](Oc1cc(-c2cnn(C3CC4(CCNCC4)C3)c2)cnc1N)c1c(F)ccc(Cl)c1Cl`: the growth was -18.8% (active). With `COc1cc(/C=C/C(=O)C2=C(/C=C/c3ccc(O)c(OC)c3)NC(=O)NC2c2ccc(O)c(OC)c2)ccc1O` (stereo not given), the growth was 88.9%. As for `CSc1ccc(OC(C)=O)cc1C`, the growth was 97.2%.

`COc1ccc(/C=C2\Oc3cc(C)c(Cl)cc3C2=O)cc1OC`: the growth was 101%.

Regarding `Cc1nc2cc(Nc3nc(NCCO)nc(Nc4ccc(F)cc4)n3)ccc2n1Cc1ccccc1`, the growth is 49.9%.

As to `COC(=O)c1c2c(c(C)[n+]([O-])c1C)C(=O)C=C(NCc1ccc(F)c(Cl)c1)C2=O`, the growth was -42.6% (active).

As to `CCCCCCCCCCCCSC1=CC(=O)C=CC1=O`, the growth was 24.3%.

`CC(C)(C)[Si](C)(C)OC1[C@@H](COC(N)=O)O[C@@H](n2cnc3c(N)ncnc32)[C@H]1O[Si](C)(C)C(C)(C)C` (stereo not given in full): the growth is 55.3%.

Take `Clc1ccc(Nc2ccnc(N3CCN(c4ccnc5cc(Cl)ccc45)CC3)n2)cc1`: the growth was 39.4%.

For the compound `c1ccc2cc(Cn3c(-c4ccc5ccccc5c4)[n+](Cc4ccc5ccccc5c4)c4ccccc43)ccc2c1`, the growth is -60.3% (active). Regarding `Brc1ccc(SCN(CSc2ccc(Br)cc2)Cc2ccccc2)cc1`, the growth was 59.7%. With `COc1cc2nc(SCc3cc(OC)c(OC)c(OC)c3)n(-c3ccccc3OC)c(=O)c2cc1OC`, the growth is 65.8%. As for `COc1cc(OCc2cccc(-c3ccc(C(O)c4nccs4)cc3)c2C)cc(OC)c1C=O` (stereo not given), the growth was 62.5%.

Take `COc1ccc(NC(=O)c2ccc3c(c2)nc(-c2ccc(Cl)cc2)n3-c2cc(C(C)(C)C)[nH]n2)cc1`: the growth was 59.3%. Next, `CCC(=O)Nc1nnc(Cc2ccc(OC)c(OC)c2)s1`: 32.6%; `COC(=O)/C=C1/CCC2C3CCC4=CC(=O)C(Br)CC4(C)C3C(=O)CC12C` (stereo not given): 76.6%.

For the compound `Oc1ccc2ccccc2c1C1NN=C(c2ccccc2)S1` (stereo not given), the growth was 42.8%. With `Clc1ccc(C2=Nc3cccc4cccc(c34)N2)cc1Cl`, the growth is 92.9%. As to `COc1ccc2nc(-n3nc(C)cc3C)c(-n3nc(C)cc3C)nc2c1`, the growth was 115%. `Cc1nn(-c2ccccc2)c2nc3nc4c(c(N)c3c(-c3ccc(Cl)cc3)c12)CCC4`: the growth was 80.4%.

With `Cc1ccccc1-c1cc(-c2ccc(Br)s2)[nH]c(=O)c1C#N`, the growth was 77.9%.

As for `Nc1cc2[nH]c(=O)c3ccccc3c2cc1Br`, the growth was 58.4%. Turning to `CCOC(=O)C(CC(c1ccccc1)N1CCCCC1)[N+](=O)[O-]` (stereo not given), the growth is 78.4%. Next, `CCCCCn1c(=N)n(CC(O)COc2cccc(C)c2)c2ccccc21` (stereo not given): -10.9% (active); `c1ccc2c(c1)oc1cc3c(cc12)nnc1cccn13`: 120%. Next, `CC1(C)N=C(N)N=C(N)N1c1cccc(/C=C/C=C/c2cccc([N+](=O)[O-])c2)c1`: 70.7%. Regarding `COc1ccc(OC2=CC(=O)c3ccc(C)nc3C2=O)cc1`, the growth is 122%.

As to `CCCCCCCC/C=C\CCCCCCCCOc1cccc(CC(=O)NCC[N+]2(C)CCCCC2)c1`, the growth is 86.9%. For `N#Cc1c(-c2cccc(F)c2)cc(-c2ccc(Br)s2)[nH]c1=O`, the growth was 42.6%. For the compound `CCC(C)[C@H]1O[C@]2(CC[C@@H]1C)C[C@@H]1C[C@@H](C/C=C(\C)[C@@H](OC3C[C@H](OC)C(O[C@H]4C[C@H](OC)[C@@H](O)[C@H](C)O4)[C@H](C)O3)[C@@H](C)/C=C/C=C3\CO[C@@H]4[C@H](O)C(C)=C[C@@H](C(=O)O1)[C@]34O)O2` (stereo not given in full), the growth is -6.11% (active). For `COc1nc2c(cc1S(=O)(=O)c1ccccc1)CCc1c-2cnn1-c1ccccc1`, the growth is 22.1%. As to `Cc1cc(=O)[nH]n1-c1cc(Cl)ccc1N`, the growth is 114%. Take `O=C(CC(O)c1ccccc1)Nc1ccccn1` (stereo not given): the growth is 77%.

Take `O=C1/C(=C/c2ccc(F)cc2)CN(Cc2cn(CCNc3ccnc4cc(Cl)ccc34)nn2)C/C1=C\c1ccc(F)cc1`: the growth was -50.5% (active). In the case of `Cc1ccc2nc(NC(=O)CSC(=S)N3CCN(C)CC3)sc2c1`, the growth is 94.5%.

`CCCCCCCCCCCCCCn1c2ccccc2c2c3c(c4c5cc(OC)ccc5oc4c21)C(=O)NC3=O`: the growth is 106%. Turning to `O=c1c2c(=NCCN3CCCC3)cc3c(=O)n(CCCN4CCOCC4)c(=O)c4c(-c5ccc(CN6CCCC6)cc5)cc(c(O)n1CCCN1CCOCC1)c2c4-3`, the growth was -16.4% (active). In the case of `Nc1c(Br)cc(Br)cc1-c1n[nH]c(=O)[nH]c1=O`, the growth is 54.6%.
